About 50,000 (12%) of roughly 420,000 compounds were called active. Inconclusive results (about 26%) are left out. Many of the other results were omitted from the sample, so actives are more common in it than they were. Unmarked numbers belong to inactive results. Calls come from the whole dose curve; as a rule, active = well fitted inhibition curve with a large enough effect; inconclusive = small, poorly fitted or top-dose-only effect; inactive = flat fitted curve, though single readings scatter.
Assay: qHTS for Inhibitors of human tyrosyl-DNA phosphodiesterase 1 (TDP1): qHTS in cells in presence of CPT; note: nearly all actives have a fitted effect of over 55% in size
Settings: chicken DT40 Tdp1-/-;hTDP1 cells + 20 nM CPT, ATP luminescence, 48 h; series mostly up to 46.2 µM; activity change, negative = growth inhibition: at the top concentration
Source text: Human tyrosyl-DNA phosphodiesterase 1 (TDP1) is a novel repair gene, and we propose to use it as a new target for anticancer drug development. TDP1 is not an essential protein, but under treatment with topoisomerase I poison (camptothecin: CPT), TDP1 works as a critical factor for cell survival. To directly identify novel TDP1 inhibitors active in a cellular environment, we have knocked-out the Tdp1 gene in chicken DT40 cells (Tdp1-/-) and generated a complemented counterpart cells that contains a stable transfection of the human TDP1 gene (Tdp1-/-;hTDP1 cells). For the primary screen, Tdp1-/-;hTDP1 cells will be exposed to small molecules in the presence or absence of CPT, and their growth kinetics will be evaluated after 48 hours by measuring ATP activity. […] The hit compounds will then be evaluated in the presence or absence of CPT using Tdp1-/- cells. […] In tertiary assays, biochemical gel-based assays will be used to assess whether the hit compounds specifically target TDP1. To this end, we have screened this cell line against the MLSMR in two primary screens. In one screen we add CPT and in the other we screen in the absence of CPT; this AID represents the screen where CPT was present. NIH Chemical Genomics Center [NCGC] NIH Molecular Libraries Probe Centers Network [MLPCN] MLPCN Grant: MH095538 Assay Submitter (PI): Yves Pommier, NCI
DT40-hTDP1 cells with 20 nM Camptothecin (add 20 microL of 1 mM CPT stock in 1 L of cell culture medium) were dispensed at 400 cells/5microL/well in tissue culture treated 1536-well white wall/solid bottom assay plates (Greiner Bio-One North America, NC, U.S.A.) using a Multidrop Combi 8 channel dispenser (Thermo Fisher, Waltham, MA, USA). 23 nL compounds and controls were transferred using the pin tool (Kalypsys, San Diego, CA, USA) to the assay plates. The assay plates were then incubated at 37 masculineC for a minimum 48 hr. Three microL of Cell Titer Glo solution was added to the plates and incubated at RT in dark for 30 min. Luminescence was read using ViewLux (Perkin Elmer) with 1 sec exposure slow speed, high gain and 2x binning.
% is set by controls: 0 for no effect and ±100 for the full control effect; potency is the fitted concentration of half-maximal effect.

SMILES	activity change, negative = growth inhibition	Potency
CSc1ccc(/C=N\NC(=O)CC(=O)NC(C)C)cc1	-1.78%	–
CC(=O)c1ccc(N2CCN(CC(O)c3ccccc3)CC2)cc1 (stereo not given)	20.2%	–
O=C1CS(=O)CN1c1ccc(Oc2ccccc2)cc1 (stereo not given)	-3.4%	–
COc1ccc(C(=O)Nc2ccc(S(=O)(=O)Nc3onc(C)c3C)cc2)cc1OC	-6.94%	–
Cc1nn(-c2ccccc2)c(C)c1NC(=O)COc1ccc(Cl)cc1Cl	–	16.4 µM (active)
CCOC(=O)C1CCN(c2ncnc3c2c(-c2ccccc2)cn3-c2ccc(C)cc2)CC1	–	20.6 µM (active)
COc1ccc(/C=N/N=C2/C(=O)Nc3ccccc32)cc1O	-26.3%	–
CCCCC(CC)CNC(=O)C1CCN(S(=O)(=O)c2cccc3nsnc23)CC1 (stereo not given)	7.48%	–
O=C1c2ccccc2C(=O)N1CCC(O)C[N+](=O)[O-] (stereo not given)	-25.6%	–
Nn1c(Cc2cccc3ccccc23)nnc1SCC(=O)N1CC(=O)Nc2ccccc21	-6.43%	–
Cc1ccccc1OS(=O)(=O)c1cccc([N+](=O)[O-])c1	-23.5%	–
Cc1cc(C)cc(N(CCC#N)C(=O)CN2C(=O)NC3(CCCC3)C2=O)c1	-11.4%	–
CCOc1ccc(C(=O)c2cn(Cc3ccccc3OC)c3ccc(F)cc3c2=O)cc1	–	16.4 µM (active)
CC(C)OC(=O)CN1C(=O)C(=O)c2ccccc21	–	13 µM (active)
CCCCCCCC(=O)OC(CN1CCCCCC1)CN1CCCC1=O (stereo not given)	16%	–
Nc1ncnc2c1ncn2[C@@H]1O[C@H](C(=O)NS(=O)(=O)c2c(Cl)nc3sccn23)[C@@H](O)[C@H]1O	2.79%	–
COc1ccccc1N1CCN(/N=C\C(Br)=C\c2ccccc2)CC1	–	8.2 µM (active)
COc1ccccc1-n1c(SCC(=O)Nc2ccc(Cl)cc2)nc(O)c(Cc2ccccc2)c1=O	-21.9%	–
Cc1ccc2c(c1)C1C[N+](C)(CC(=O)c3ccccc3)CCC1N2C(=O)c1ccccc1Cl (stereo not given)	-1.83%	–
COc1ccc(CCNC(=O)/C(C#N)=C2\N=C(NC(=O)c3cccs3)c3ccccc32)cc1	–	10.3 µM (active)
O=C1N(Cc2ccccc2)c2ccc(Cl)cc2C1(O)c1c[nH]c2ccccc12 (stereo not given)	–	23.1 µM (active)
Clc1ccc(-n2nnnc2-c2cnc(-c3ccccn3)nc2-c2cccs2)cc1	–	6.51 µM (active)
NC1=NC2(CCCCC2)N(c2ccc(F)cc2F)C(N)=N1	-0.0169%	–
Cc1ccc(NC(=O)CN2CCc3ccccc3C2)cc1	-11.7%	–
COc1ccc(CCNC(=O)CCCCn2c(=O)c3ccccc3n(Cc3ccccc3C)c2=O)cc1OC	–	20.6 µM (active)
COc1ccc(CCNS(=O)(=O)c2cccc([N+](=O)[O-])c2)cc1	2.66%	–
Cc1ccc(S(=O)(=O)CCC(=O)Nc2nnc(CC(C)C)s2)cc1	–	20.6 µM (active)

SMILES	activity change, negative = growth inhibition	Potency
O=C(O)c1ccc([N+](=O)[O-])cc1Sc1ccsc1	-11.6%	–
CCOC(=O)C1CCCN(C(=O)c2cccc3ccccc23)CC1 (stereo not given)	5.97%	–
Cc1nc(C(F)(F)F)ccc1C(=O)N1CCC1(C)C(=O)NS(=O)(=O)c1ccccc1 (stereo not given)	-7.92%	–
CCOC(=O)[C@@H]1[C@H]2COc3cc(OC)ccc3[C@@H]2N2C(=O)N(c3cccc(C)c3)C(=O)[C@@]12C	-19.9%	–
CC1(C)C(c2cccs2)=[N+]([O-])C2(CCCCC2=O)N1O (stereo not given)	9.95%	–
CCOc1ccc(N2C(=O)CSC2=NC#N)cc1	0.495%	–
Cc1nc(Cl)cc(N/N=C/c2ccccc2)n1	-13%	–
C[C@H]1Cn2cnc(C(=O)N[C@H](C)c3ccccc3)c2C(=O)N1	-2.86%	–
COc1ccccc1/C=C/C(=O)NC(=S)N1CCOCC1	-1.22%	–
CCn1c(SCC(=O)Nc2ccc3c(c2)OCCO3)nnc1-c1ccncc1	3.72%	–
Cc1ccc(NC(=O)NC(=O)N(C2CCCCC2)S(=O)(=O)c2ccccc2)cc1	-10.3%	–
O=C(O)CSc1nnc(-c2ccc3c(c2)OCO3)n1-c1ccccc1	0.195%	–
CC(=O)c1c(C)[nH]c(C(=O)CN2C(=O)NC(C)(C)C2=O)c1C	-14.5%	–
Cc1cc(-c2ccc(C)c(S(=O)(=O)NC(C)Cc3ccco3)c2)on1 (stereo not given)	-22.6%	–
CC(C)CN1CCC1(C)C(=O)Nc1ccc(OC(F)F)cc1 (stereo not given)	0.933%	–
COc1ccc(N2CCN(CCCNC(=O)C3CCN(S(=O)(=O)N4CCOCC4)CC3)CC2)cc1	-5.76%	–
Cc1ccc(CNS(=O)(=O)CCNC(=O)c2ccccc2)cc1	4.69%	–
O=c1cc(CCl)nc2scc(-c3ccccc3)n12	–	14.6 µM (active)
COCCn1c(CCC(=O)Nc2cc(C)ccc2C)nc2cccnc21	-9.25%	–
COc1cccc(CNC(=O)C2CCC(CNS(=O)(=O)c3cccs3)CC2)c1 (stereo not given)	-7.39%	–
CCc1ccc(C(CNc2nc(C(F)(F)F)nc3ccccc23)N(C)C)cc1 (stereo not given)	–	16.4 µM (active)
CN(C)C(=O)CCc1ccc2c3c([nH]c2c1)[C@]1(CCc2ccccc2)[C@@H](C(=O)N2CCCCC2)C[C@H](CC(=O)NCCC2=CCCCC2)C(=O)N1CC3	–	8.2 µM (active)
Cc1ccc(N2C(=O)CC(N3CCSCC3)C2=O)c(C)c1 (stereo not given)	5.52%	–
O=C(CN(Cc1ccccc1)C(=O)CCC(=O)Nc1ccccn1)NCCc1ccccc1	-26.5%	–
FC(F)(F)c1nnc2ccc(N3CCN(c4ccccc4)CC3)nn12	-0.987%	–
Cc1ccc(N=C2SCCCN2C(=O)c2cccc(N3C(=O)CCC3=O)c2)cc1Cl	-4.22%	–
CCOC(=O)c1ccccc1NC(=S)N1CCC(C(N)=O)CC1	1.5%	–

SMILES	activity change, negative = growth inhibition	Potency
Cn1cc(CCC(=O)N2CCCC(C(=O)c3ccc(C(C)(C)C)cc3)C2)cn1 (stereo not given)	–	25.9 µM (active)
Cc1cc(NC(=O)CCC(=O)N(CC(=O)NC2CCCC2)c2ccc(F)cc2)no1	-7.16%	–
O=C(NCc1nnc(SCC(=O)N2CCC(Cc3ccccc3)CC2)o1)c1ccco1	-8.68%	–
O=C(CNS(=O)(=O)c1ccc(Br)s1)N1CCN(C(=O)c2ccco2)CC1	-4.9%	–
CCOC(=O)C1=C(c2ccc(OC)cc2)C(=O)c2ccccc2C1=O	–	1.16 µM (active)
CN(C)S(=O)(=O)c1cccc(C(=O)OCC(=O)N2CCCC2=O)c1	–	inactive
COc1ccc(Br)cc1/C=N/Nc1ccc(Cl)c(C(=O)O)c1	2.98%	–
Nc1cc(=O)c2[nH]cnc2[nH]1	1.53%	–
COc1ccc(OC)c(C(C)NC(=S)Nc2ccc(S(=O)(=O)Nc3ncccn3)cc2)c1 (stereo not given)	3.28%	–
CN(c1ccccc1)S(=O)(=O)c1ccc(Cl)c(C(=O)OCC(=O)NCc2ccco2)c1	-17.2%	–
CO[C@H]1[C@@H]2C=CO[C@@H](O[C@H]3O[C@@H](CO)[C@H](O)[C@@H](O)[C@@H]3O)[C@@H]2[C@@]2(CO)O[C@@H]12	-14.4%	–
COC(=O)c1ccccc1NC(=O)c1ccc(COc2ccccc2Cl)o1	-21.6%	–
COc1ccc(CCNC(=O)NS(=O)(=O)c2ccc(C)cc2)cc1OC	1.74%	–
Cc1ccc(SCC(=O)N2CCN(c3ccc(F)cc3)CC2)cc1	-23%	–
CN(C)/C(=N\OC(=O)c1ccccc1)c1nonc1N	8%	–
CC1(C)C2CC[C@]3(C)C(CC=C4[C@@H]5C[C@@](C)(CO)CC[C@]5(C(=O)O)CC[C@]43C)[C@@]2(C)CC[C@@H]1O (stereo not given in full)	-4.91%	–
O=C1CC(c2ccccc2)C(=O)N1c1cccc(O)c1 (stereo not given)	-14.8%	–
COc1ccccc1N1CCN(C(=O)c2ccc(S(=O)(=O)N3CCCCC3)cc2)CC1	–	23.1 µM (active)
CCc1cccc(CC)c1NC(=S)Nc1ccc2cn[nH]c2c1	-26.3%	–
CS(=O)(=O)NC(=O)CCC/C=C\C[C@H]1C(=O)C[C@@H](O)[C@@H]1/C=C/[C@H](O)COc1ccccc1	-5.58%	–
CC(=O)N1CC(=O)N(CC(=O)Nc2ccc(Br)cc2)C1=S	-13.4%	–
O=C1CC(N2CCN(c3ccc(F)cc3)CC2)C(=O)N1c1ccccc1 (stereo not given)	-10.3%	–
O=C1CC(=O)Nc2cc(S(=O)(=O)N3CCN(c4cccc(C(F)(F)F)c4)CC3)ccc2N1	5.71%	–
C/C(N)=C(/C#N)C(=O)COC(=O)C1=NN(c2ccccc2)C(=O)CC1	1.55%	–
CCCCn1c(=O)c2oc3ccccc3c2n(CC(=O)Nc2ccccc2OC)c1=O	-0.588%	–
CC(=O)n1c(C=Nc2ccccc2)c(O)c2ccccc21	-0.272%	–
Cc1ccccc1C(=O)NCC(c1ccco1)N1CCc2ccccc21 (stereo not given)	0.122%	–

SMILES	activity change, negative = growth inhibition	Potency
COc1ccc(-c2nnc(NC(=O)CS(=O)(=O)c3ccc(Cl)cc3)o2)c(OC)c1	-27.9%	–
NCCCCC(C(=O)O)N(C(=O)OCc1ccccc1)C(=O)OCc1ccccc1 (stereo not given)	-4.29%	–
COC(=O)Cn1cc(C(=O)c2cccs2)c2ccccc21	-6.42%	–
CC(Nc1ccc([N+](=O)[O-])cc1[N+](=O)[O-])c1ccccc1 (stereo not given)	3.71%	–
CCC(C)N(C(=O)CSc1ncnc2c1cnn2-c1ccccc1)C1CCS(=O)(=O)C1 (stereo not given)	-31.3%	–
COc1ccc(NC(=O)CC(NC(C)c2ccccc2)C(=O)O)cc1 (stereo not given)	7.18%	–
COc1ccccc1C(=O)NC(=S)Nc1ccc(N2CCOCC2)cc1	-15.4%	–
CCN(CC)C(=O)CSc1nc2ccccc2n1CC(=O)N1CCN(c2ccccc2OC)CC1	-26.7%	–
COc1ccc(C)cc1S(=O)(=O)Nc1cc2c3c(c1)CCC(=O)N3CCC2	-11.1%	–
C=CCNC(=S)N/N=C/c1ccc(C)s1	–	4.61 µM (active)
COc1ccc(S(=O)(=O)NCC(c2ccc(N(C)C)cc2)N2CCc3ccccc32)cc1OC (stereo not given)	-11.8%	–
Cc1nc(NC(=O)C2CCCCC2)sc1C	-3.4%	–
CN(CCOc1ccccc1)C(=O)c1cc(COc2c(F)cccc2F)on1	-21%	–
CCOC(=O)c1c(C)oc2nc(C)nc(Nc3ccc(CC)cc3)c12	-3.14%	–
CCN1CCc2nc3sc(C(=O)Nc4ccccc4OC(F)(F)F)c(N)c3cc2C1	–	16.4 µM (active)
COc1ccc(CNC(=O)C(C)NCc2ccccc2Cl)cc1 (stereo not given)	–	inactive
COc1cc(/C=C2\SC(=S)N(Nc3ncc(C(F)(F)F)cc3Cl)C2=O)cc(OC)c1OC	-17.6%	–
Cc1ccc(/C=N/NC(=O)Cn2nc(C)c(Br)c2C)o1	-14.3%	–
Cc1nn(CC(=O)N/N=C/c2ccc(F)cc2)c(C)c1[N+](=O)[O-]	8.62%	–
CC(=O)c1ccc(Nc2nc(C(N)c3ccccc3Cl)cs2)cc1 (stereo not given)	–	14.6 µM (active)
COC(=O)c1ccc(/C=N/NC(=O)C(=O)N2CCCCCC2)cc1	-8.03%	–
Cc1ccc(S(=O)(=O)N2CCN(C)CC2)cc1C(=O)NC1CCCCC1	–	inactive
CCC(=O)Nc1ccc2nc(SCC(=O)N3CCc4ccccc43)sc2c1	–	16.4 µM (active)
COc1ccnc(Oc2ccccc2)n1	28.3%	–
